# Experimental data from paper PMC7862700, “An all-to-all approach to the identification of sequence-specific readers for epigenetic DNA modifications on cytosine”.
# Experiments:
# Assay in all cases: DAPPL (digital affinity profiling via proximity ligation, sequencing); 10 mM Tris-HCl pH 7.5, 50 mM NaCl, 1 mM DTT, 4% glycerol, room temperature, 30 min; GST-TFs on glutathione beads, 16-mer random dsDNA library, 0.1% formaldehyde crosslink after washing; high values mean tight binding
# FEV = target: T1, FEV (Homo sapiens, UniProt Q99581 1-238); conditions: protein: recombinant; tags: N-terminal GST; dsDNA, one strand shown
# T1 sequence: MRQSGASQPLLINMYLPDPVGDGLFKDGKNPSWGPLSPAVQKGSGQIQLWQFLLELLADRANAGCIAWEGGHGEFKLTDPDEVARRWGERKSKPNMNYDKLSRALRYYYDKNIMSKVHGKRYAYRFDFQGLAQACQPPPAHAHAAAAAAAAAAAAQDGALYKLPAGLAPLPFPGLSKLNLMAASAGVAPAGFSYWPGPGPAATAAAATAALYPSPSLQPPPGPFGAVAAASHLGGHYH
# Method in brief: (§1)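 In yeast, human transcription factors were expressed with a GST fusion, then pulled down on glutathione beads and given DNA barcodes. Pooled with a tag-only sample, they were exposed to 200 nmole of a 16-mer random double-stranded DNA library (Tris/NaCl/DTT/glycerol buffer, room temperature, 30 min), washed, crosslinked with 0.1% formaldehyde, proximity-ligated using BsaI/T4 ligase for 1 h at 37 °C, PCR-amplified and read on an Illumina NextSeq500. Each hexamer's frequency of reads for a factor, divided by the matching frequency for the tag-only sample, gives the binding signal.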
# ETV5 = ETV5 (Homo sapiens, UniProt P41161 1-510); conditions: protein: recombinant; tags: N-terminal GST; dsDNA, one strand shown
# Chain of ETV5 (P41161 whole entry): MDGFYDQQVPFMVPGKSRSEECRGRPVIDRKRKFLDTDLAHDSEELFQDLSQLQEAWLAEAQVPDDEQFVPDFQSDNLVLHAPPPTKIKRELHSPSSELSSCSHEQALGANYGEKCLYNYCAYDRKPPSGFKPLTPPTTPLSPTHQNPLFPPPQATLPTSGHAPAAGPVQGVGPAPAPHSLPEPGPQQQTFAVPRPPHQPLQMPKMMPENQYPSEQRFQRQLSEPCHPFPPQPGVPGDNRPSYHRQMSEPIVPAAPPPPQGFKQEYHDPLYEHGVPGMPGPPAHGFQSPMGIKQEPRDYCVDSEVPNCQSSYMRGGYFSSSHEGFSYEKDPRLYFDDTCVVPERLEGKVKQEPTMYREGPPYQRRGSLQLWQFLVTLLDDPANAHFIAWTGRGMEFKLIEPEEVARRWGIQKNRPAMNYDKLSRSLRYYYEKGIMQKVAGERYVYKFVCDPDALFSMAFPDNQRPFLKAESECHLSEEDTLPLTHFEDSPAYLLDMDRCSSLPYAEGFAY
# Method in brief: as §1
# HSF1 = HSF1 (Homo sapiens, UniProt Q00613 1-529); conditions: protein: recombinant; tags: N-terminal GST; chain copies: 3; dsDNA, one strand shown
# Chain of HSF1 (Q00613 whole entry): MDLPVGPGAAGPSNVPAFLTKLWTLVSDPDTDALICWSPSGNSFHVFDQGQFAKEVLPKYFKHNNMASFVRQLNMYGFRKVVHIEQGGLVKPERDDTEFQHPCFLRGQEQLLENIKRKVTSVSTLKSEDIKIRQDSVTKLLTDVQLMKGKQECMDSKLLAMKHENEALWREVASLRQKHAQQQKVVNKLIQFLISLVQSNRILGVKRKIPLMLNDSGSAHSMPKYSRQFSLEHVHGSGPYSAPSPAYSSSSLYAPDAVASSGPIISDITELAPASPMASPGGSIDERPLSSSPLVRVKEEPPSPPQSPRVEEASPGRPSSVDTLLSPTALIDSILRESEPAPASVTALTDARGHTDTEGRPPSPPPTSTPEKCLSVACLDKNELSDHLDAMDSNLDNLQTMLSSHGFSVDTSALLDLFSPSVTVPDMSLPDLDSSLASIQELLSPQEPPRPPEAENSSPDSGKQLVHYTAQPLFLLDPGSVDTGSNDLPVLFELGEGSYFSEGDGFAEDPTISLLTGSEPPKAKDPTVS
# Method in brief: as §1
# SPIC = target: T2, SPIC (Homo sapiens, UniProt Q8N5J4 1-248); conditions: protein: recombinant; tags: N-terminal GST; dsDNA, one strand shown
# T2 sequence: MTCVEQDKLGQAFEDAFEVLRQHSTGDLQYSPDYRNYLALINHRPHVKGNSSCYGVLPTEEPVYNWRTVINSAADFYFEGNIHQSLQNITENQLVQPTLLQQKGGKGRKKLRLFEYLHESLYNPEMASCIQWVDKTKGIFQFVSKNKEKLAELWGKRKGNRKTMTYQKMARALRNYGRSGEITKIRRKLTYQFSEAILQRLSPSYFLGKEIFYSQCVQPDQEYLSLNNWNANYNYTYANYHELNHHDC
# Method in brief: as §1
# ELF4 = ELF4 (Homo sapiens, UniProt Q99607 1-663); conditions: protein: recombinant; tags: N-terminal GST; dsDNA, one strand shown
# Chain of ELF4 (Q99607 whole entry): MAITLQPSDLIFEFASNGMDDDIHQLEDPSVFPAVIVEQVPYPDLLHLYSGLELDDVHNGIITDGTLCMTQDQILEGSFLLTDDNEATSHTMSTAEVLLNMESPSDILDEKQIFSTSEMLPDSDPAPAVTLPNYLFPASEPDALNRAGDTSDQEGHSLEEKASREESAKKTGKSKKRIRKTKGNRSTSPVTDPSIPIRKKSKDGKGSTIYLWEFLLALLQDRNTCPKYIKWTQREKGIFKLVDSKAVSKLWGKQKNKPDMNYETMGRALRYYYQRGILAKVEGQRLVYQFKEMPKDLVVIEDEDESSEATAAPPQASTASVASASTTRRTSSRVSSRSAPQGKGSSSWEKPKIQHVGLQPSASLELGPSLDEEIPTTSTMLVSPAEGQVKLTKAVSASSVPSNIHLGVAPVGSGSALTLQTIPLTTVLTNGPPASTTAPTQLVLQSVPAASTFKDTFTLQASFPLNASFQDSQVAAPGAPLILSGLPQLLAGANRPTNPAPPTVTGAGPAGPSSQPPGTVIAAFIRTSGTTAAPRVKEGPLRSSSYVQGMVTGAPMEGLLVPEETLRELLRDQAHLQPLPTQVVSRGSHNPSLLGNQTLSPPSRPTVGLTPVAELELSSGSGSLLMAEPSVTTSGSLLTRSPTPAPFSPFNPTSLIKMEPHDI
# Method in brief: as §1
# ELK4 = target: T3, ELK4 (Homo sapiens, UniProt P28324-2 1-405); conditions: protein: recombinant; tags: N-terminal GST; dsDNA, one strand shown
# T3 sequence: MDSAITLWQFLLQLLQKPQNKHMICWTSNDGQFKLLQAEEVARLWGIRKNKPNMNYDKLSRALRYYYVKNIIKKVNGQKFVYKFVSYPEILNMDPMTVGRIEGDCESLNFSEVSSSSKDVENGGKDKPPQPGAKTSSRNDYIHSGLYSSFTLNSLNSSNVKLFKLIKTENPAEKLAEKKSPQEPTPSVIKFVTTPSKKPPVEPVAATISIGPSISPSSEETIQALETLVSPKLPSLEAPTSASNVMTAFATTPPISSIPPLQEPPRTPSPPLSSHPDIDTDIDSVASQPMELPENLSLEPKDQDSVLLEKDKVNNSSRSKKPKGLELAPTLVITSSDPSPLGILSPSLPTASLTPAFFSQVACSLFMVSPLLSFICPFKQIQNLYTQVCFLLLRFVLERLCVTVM
# Method in brief: as §1
# ETV2 = target: T4, ETV2 (Homo sapiens, UniProt O00321 1-342); conditions: protein: recombinant; tags: N-terminal GST; dsDNA, one strand shown
# T4 sequence: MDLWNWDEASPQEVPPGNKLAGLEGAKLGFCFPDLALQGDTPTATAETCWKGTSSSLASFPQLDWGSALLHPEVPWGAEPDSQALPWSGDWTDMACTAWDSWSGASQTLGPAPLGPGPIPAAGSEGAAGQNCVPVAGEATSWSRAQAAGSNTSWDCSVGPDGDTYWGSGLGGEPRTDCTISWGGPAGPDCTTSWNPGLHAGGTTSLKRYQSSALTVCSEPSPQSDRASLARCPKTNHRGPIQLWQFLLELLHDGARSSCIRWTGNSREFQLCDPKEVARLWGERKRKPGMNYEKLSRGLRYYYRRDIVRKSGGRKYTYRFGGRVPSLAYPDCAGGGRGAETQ
# Method in brief: as §1
# ELF3 = target: T5, ELF3 (Homo sapiens, UniProt P78545 1-371); conditions: protein: recombinant; tags: N-terminal GST; dsDNA, one strand shown
# T5 sequence: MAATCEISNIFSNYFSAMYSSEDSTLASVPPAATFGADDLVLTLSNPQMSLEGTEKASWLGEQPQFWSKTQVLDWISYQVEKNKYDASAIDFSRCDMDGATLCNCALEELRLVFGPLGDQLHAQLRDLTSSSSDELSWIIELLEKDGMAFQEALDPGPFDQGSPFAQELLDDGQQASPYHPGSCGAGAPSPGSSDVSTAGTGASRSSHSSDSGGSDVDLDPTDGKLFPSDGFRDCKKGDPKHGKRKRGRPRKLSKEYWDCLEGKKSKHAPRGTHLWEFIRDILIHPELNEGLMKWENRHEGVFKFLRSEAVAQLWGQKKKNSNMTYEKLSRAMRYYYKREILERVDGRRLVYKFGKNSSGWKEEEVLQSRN
# Method in brief: as §1
# CRX = CRX (Homo sapiens, UniProt O43186 1-299); conditions: protein: recombinant; tags: N-terminal GST; dsDNA, one strand shown
# Chain of CRX (O43186 whole entry): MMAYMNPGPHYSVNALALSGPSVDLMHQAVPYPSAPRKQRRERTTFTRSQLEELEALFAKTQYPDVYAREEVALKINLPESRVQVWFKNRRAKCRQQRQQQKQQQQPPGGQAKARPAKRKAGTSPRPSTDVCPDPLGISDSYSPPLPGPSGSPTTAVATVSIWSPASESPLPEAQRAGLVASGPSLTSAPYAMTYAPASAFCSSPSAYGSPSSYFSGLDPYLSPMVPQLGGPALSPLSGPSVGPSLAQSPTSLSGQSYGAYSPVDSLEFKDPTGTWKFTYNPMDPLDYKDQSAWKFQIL
# Method in brief: as §1
# ETV1 = ETV1 (Homo sapiens, UniProt P50549 1-477); conditions: protein: recombinant; tags: N-terminal GST; dsDNA, one strand shown
# Chain of ETV1 (P50549 whole entry): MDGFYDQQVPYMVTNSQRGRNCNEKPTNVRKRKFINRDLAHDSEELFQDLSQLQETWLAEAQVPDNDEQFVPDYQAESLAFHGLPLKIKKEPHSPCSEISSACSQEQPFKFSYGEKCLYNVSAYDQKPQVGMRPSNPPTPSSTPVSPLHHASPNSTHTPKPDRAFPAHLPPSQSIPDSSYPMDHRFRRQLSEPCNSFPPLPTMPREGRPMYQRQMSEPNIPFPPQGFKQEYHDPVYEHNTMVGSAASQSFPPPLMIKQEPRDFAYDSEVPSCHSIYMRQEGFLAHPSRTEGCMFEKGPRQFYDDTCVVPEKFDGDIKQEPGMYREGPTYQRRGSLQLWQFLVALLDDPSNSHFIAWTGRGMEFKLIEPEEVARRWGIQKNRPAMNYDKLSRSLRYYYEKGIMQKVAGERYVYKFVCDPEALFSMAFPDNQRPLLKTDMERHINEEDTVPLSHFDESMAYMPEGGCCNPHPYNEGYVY
# Method in brief: as §1
# ERF = target: T6, ERF (Homo sapiens, UniProt P50548 1-548); conditions: protein: recombinant; tags: N-terminal GST; dsDNA, one strand shown
# T6 sequence: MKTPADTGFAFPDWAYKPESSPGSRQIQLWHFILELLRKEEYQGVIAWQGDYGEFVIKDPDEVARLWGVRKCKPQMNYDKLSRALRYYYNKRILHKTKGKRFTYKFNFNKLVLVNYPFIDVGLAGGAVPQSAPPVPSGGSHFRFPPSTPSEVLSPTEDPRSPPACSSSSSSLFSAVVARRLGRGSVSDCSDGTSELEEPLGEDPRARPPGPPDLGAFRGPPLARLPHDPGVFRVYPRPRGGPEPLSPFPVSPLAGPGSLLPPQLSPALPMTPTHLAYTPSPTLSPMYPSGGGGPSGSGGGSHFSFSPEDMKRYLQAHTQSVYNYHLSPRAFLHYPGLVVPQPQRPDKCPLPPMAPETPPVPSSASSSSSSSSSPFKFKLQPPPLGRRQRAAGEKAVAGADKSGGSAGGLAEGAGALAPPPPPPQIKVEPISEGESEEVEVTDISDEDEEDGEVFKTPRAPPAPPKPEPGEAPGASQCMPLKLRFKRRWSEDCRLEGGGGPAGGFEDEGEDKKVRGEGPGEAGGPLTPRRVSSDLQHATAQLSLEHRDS
# Method in brief: as §1
# ETV3L = target: T7, ETV3L (Homo sapiens, UniProt Q6ZN32 1-361); conditions: protein: recombinant; tags: N-terminal GST; dsDNA, one strand shown
# T7 sequence: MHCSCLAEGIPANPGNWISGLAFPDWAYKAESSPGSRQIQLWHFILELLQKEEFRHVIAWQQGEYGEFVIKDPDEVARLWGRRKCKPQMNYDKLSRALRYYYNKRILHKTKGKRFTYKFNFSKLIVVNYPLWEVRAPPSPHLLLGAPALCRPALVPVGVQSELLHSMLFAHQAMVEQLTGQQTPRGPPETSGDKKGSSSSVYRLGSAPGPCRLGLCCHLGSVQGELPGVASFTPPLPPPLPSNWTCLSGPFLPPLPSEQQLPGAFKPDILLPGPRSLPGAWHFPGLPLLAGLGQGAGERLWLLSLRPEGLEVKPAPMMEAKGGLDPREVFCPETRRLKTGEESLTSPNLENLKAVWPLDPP
# Method in brief: as §1
# ETS2 = target: T8, ETS2 (Homo sapiens, UniProt P15036 1-469); conditions: protein: recombinant; tags: N-terminal GST; dsDNA, one strand shown
# T8 sequence: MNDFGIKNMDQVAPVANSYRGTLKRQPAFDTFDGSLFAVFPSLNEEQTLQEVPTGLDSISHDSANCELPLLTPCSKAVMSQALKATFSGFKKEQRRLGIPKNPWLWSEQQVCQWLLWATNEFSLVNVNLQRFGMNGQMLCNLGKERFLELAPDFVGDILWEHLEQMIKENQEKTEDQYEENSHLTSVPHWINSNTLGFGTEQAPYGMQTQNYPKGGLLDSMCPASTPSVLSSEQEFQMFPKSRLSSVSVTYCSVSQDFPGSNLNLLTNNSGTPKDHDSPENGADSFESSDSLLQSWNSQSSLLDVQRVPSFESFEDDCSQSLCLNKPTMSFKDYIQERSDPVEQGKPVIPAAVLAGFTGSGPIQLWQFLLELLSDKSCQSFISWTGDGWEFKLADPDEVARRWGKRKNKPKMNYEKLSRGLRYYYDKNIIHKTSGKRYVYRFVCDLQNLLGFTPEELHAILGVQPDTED
# Method in brief: as §1
# SPDEF = target: T9, SPDEF (Homo sapiens, UniProt O95238 1-335); conditions: protein: recombinant; tags: N-terminal GST; dsDNA, one strand shown
# T9 sequence: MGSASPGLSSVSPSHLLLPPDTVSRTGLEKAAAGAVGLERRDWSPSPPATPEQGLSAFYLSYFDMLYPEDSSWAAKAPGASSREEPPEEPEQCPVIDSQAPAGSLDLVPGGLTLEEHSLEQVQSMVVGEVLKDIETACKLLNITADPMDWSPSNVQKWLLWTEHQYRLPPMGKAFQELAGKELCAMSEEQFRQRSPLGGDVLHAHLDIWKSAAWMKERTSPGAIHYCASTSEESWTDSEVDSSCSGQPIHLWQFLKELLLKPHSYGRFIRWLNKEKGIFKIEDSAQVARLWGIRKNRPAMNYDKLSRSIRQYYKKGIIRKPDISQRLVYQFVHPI
# Method in brief: as §1
# ETV7 = target: T10, ETV7 (Homo sapiens, UniProt Q9Y603 1-341); conditions: protein: recombinant; tags: N-terminal GST; dsDNA, one strand shown
# T10 sequence: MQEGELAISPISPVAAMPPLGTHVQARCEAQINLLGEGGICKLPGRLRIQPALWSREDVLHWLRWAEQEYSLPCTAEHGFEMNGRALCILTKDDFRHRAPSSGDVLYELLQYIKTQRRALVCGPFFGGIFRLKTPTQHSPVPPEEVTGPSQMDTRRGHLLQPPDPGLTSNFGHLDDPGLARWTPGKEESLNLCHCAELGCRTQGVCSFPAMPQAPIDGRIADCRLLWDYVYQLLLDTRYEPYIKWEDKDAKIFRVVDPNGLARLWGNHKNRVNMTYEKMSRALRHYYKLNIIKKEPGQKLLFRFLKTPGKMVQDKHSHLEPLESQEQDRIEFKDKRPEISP
# Method in brief: as §1
# ELF5 = target: T11, ELF5 (Homo sapiens, UniProt Q9UKW6-2 1-255); conditions: protein: recombinant; tags: N-terminal GST; dsDNA, one strand shown
# T11 sequence: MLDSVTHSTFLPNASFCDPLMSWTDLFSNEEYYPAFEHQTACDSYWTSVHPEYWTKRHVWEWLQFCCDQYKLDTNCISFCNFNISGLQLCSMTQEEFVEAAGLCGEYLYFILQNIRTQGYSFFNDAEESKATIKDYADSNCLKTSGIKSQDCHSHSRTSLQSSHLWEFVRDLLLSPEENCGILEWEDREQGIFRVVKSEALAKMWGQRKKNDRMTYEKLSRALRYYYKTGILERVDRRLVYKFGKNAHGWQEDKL
# Method in brief: as §1
# ETV3 = target: T12, ETV3 (Homo sapiens, UniProt P41162-2 1-143); conditions: protein: recombinant; tags: N-terminal GST; dsDNA, one strand shown
# T12 sequence: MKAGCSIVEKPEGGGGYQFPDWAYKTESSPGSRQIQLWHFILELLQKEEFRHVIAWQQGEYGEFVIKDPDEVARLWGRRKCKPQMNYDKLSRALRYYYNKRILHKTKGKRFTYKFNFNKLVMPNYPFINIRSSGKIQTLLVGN
# Method in brief: as §1
# ETV6 = ETV6 (Homo sapiens, UniProt P41212 1-452); conditions: protein: recombinant; tags: N-terminal GST; dsDNA, one strand shown
# Chain of ETV6 (P41212 whole entry): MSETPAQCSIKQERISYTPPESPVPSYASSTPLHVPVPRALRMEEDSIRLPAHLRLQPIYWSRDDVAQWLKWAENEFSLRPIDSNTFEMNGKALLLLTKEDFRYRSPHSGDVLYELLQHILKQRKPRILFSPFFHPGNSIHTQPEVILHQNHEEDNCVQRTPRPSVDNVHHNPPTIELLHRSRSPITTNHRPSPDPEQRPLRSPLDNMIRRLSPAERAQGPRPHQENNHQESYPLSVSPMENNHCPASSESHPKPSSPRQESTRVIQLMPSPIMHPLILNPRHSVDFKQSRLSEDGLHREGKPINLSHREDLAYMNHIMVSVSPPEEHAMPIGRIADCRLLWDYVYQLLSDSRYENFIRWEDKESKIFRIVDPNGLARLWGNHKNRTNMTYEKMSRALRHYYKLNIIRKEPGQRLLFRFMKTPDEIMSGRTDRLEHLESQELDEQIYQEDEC
# Method in brief: as §1
sequence,measurement,setting,value
ACGGCT,binding signal,FEV,"1.2 fold enrichment (6-mer frequency, TF over GST control)"
same,binding signal,ETV5,"1.13 fold enrichment (6-mer frequency, TF over GST control)"
same,binding signal,HSF1,"1.13 fold enrichment (6-mer frequency, TF over GST control)"
same,binding signal,SPIC,"1.1 fold enrichment (6-mer frequency, TF over GST control)"
same,binding signal,ELF4,"1.1 fold enrichment (6-mer frequency, TF over GST control)"
same,binding signal,ELK4,"1.14 fold enrichment (6-mer frequency, TF over GST control)"
same,binding signal,ETV2,"1.07 fold enrichment (6-mer frequency, TF over GST control)"
same,binding signal,ELF3,"1.13 fold enrichment (6-mer frequency, TF over GST control)"
same,binding signal,CRX,"1.36 fold enrichment (6-mer frequency, TF over GST control)"
same,binding signal,ETV1,"1.05 fold enrichment (6-mer frequency, TF over GST control)"
same,binding signal,ERF,"1.16 fold enrichment (6-mer frequency, TF over GST control)"
same,binding signal,ETV3L,"1.23 fold enrichment (6-mer frequency, TF over GST control)"
same,binding signal,ETS2,"1.19 fold enrichment (6-mer frequency, TF over GST control)"
same,binding signal,SPDEF,"1.18 fold enrichment (6-mer frequency, TF over GST control)"
same,binding signal,ETV7,"1.03 fold enrichment (6-mer frequency, TF over GST control)"
same,binding signal,ELF5,"1.07 fold enrichment (6-mer frequency, TF over GST control)"
same,binding signal,ETV3,"1.11 fold enrichment (6-mer frequency, TF over GST control)"
same,binding signal,ETV6,"1.16 fold enrichment (6-mer frequency, TF over GST control)"
